A selection: hits, their analogues and other compounds. The true share with any hit is near 9.2%.
SMN2 splice enh: SMN2 splice variant enhancement. HEK293 SMN2-luciferase splicing reporter, luminescence, 30-36 h. Potency, µM (series often up to 46.1 µM), inactives show at the top dose activity change, positive = activation, usual class: activators. 2.8% of 210,000 active. AID 1458; note: % of control where 0% means no effect; nearly all actives have a fitted effect of over 55% in size
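qHTS luciferase splicing reporter: luminescence rises when SMN2 exon 7 is included in transfected HEK293 cells. Compound exposure lasted 30-36 h at 37C, with 4.5 mM final sodium butyrate as control, followed by a ONE-Glo read.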
Rab9 promoter act: activators of Rab9 promoter | Huh7 Rab9 promoter-luciferase reporter, luminescence, 24 h | Potency, µM (titrated, usually from 9.22 µM), inactives show at the top dose activation, negative = inhibition, actives largely listed as activators | 2.8% of 320,000 active | AID 485297; note: % of control where 0% means no effect; nearly all actives have a fitted effect of over 60% in size
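Luminescence read-out: Huh7 cells stably expressing Rab9-luciferase, treated 24 h with compound at 37 °C, then lysed with luciferase reagent for 10 min at ambient before reading.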
ELG1 genotox: genotoxicity induction in ELG1-luciferase HEK293T cells; HEK293T ELG1-luciferase reporter, luminescence, 16 h; Potency, µM (titrated, usually from 46 µM), without a hit: top-dose activity change, positive = activation, hits mostly activators; 1.3% of 330,000 active; note: % of control where 0% means no effect; nearly all actives have a fitted effect of over 60% in size
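Quantitative HTS format in 1536-well plates. HEK293T ELG1-luciferase reporter cells receive test compound and are incubated 16 hr at 37 °C, 5% CO2; ONE-Glo added, 30 min room temperature, then luminescence read.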
FLuc counter: inhibits or activates purified firefly luciferase, miR-21 counter-screen. P08659. purified FLuc, Km substrates, luminescence inhibition. Potency, µM (doses to about 57.5 µM), for inactives: at the top dose activity change, negative = inhibition, usual class: inhibitors. 6.9% of 360,000 active. AID 588342;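 note: plate controls were vehicle for no effect and reference inhibitor for full effect; nearly all actives have a fitted effect of over 55% in size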
Target sequence (P08659 whole entry, looked up): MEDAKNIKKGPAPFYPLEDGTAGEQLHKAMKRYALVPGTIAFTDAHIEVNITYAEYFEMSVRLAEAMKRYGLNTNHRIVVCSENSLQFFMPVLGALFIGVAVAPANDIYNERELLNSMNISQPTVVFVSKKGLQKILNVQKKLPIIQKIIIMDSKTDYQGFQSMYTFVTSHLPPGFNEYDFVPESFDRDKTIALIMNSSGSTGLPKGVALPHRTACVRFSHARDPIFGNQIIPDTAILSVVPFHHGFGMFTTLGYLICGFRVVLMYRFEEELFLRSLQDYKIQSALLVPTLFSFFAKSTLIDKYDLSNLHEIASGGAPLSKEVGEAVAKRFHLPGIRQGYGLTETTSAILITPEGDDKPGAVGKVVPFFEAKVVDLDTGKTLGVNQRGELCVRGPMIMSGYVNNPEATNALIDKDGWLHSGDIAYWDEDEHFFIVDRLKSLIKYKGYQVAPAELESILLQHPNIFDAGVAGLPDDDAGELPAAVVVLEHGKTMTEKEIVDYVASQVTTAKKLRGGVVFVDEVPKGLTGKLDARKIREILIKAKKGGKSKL
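Purified P. pyralis luciferase (10nM final) with 10uM D-luciferin and 10uM ATP (Km levels) in 50mM Tris acetate pH 7.5, 10mM Mg acetate, 0.01% Tween-20, 0.05% BSA; qHTS 6-point titration, ~60 µM downward; luminescence read.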
NPC1 promoter act: activators of NPC1 promoter | Potency, µM (doses to about 9.22 µM), without a hit: at the highest dose activation, actives largely listed as activators | AID 485313 | Huh7 NPC1 promoter luciferase reporter, 24 h | 2.4% of 320,000 active; note: % of control where 0% means no effect; nearly all actives have a fitted effect of over 60% in size
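Quantitative HTS used a cell-based reporter: Huh7 cells stably bearing the NPC1 promoter upstream of luciferase were treated with compounds for 24 h, and promoter activation was read as luminescence.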
ELG1 repair inh: blocks ELG1-dependent DNA repair in HEK293T cells. HEK293T ELG1-luciferase reporter, luminescence, 16 h; DNA damage induced by 5-fluorouridine. Potency, µM (highest dose often 46.1 µM), inactives show at the highest dose activity change, negative = inhibition, usual class: inhibitors. 2.3% of 330,000 active. AID 504467; note: % is set by controls: 0 for no effect and ±100 for the full control effect; nearly all actives have a fitted effect of over 55% in size
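DMSO vehicle served as the neutral condition. Each well held 2,000 cells given 5-fluorouridine plus compound; after 16 hr at 37 °C/5% CO2, ONE-Glo was added and luciferase measured 30 min later.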
* hit, by the source's call; ? = inconclusive; / = no result shown; [ ] = remark or other dose. Calls come from the whole dose curve; as a rule, active = well fitted curve in the direction sought with a large enough effect; inconclusive = small, poorly fitted or top-dose-only effect, or another doubt; inactive = no such curve, though single readings can be large; an effect the other way counts as inactive or inconclusive. Potency is the fitted concentration of half-maximal effect.

SMILES | SMN2 splice enh | Rab9 promoter act | ELG1 genotox | FLuc counter | NPC1 promoter act | ELG1 repair inh
CN(C)/C=C/C(=O)c1cccc([N+](=O)[O-])c1 | 8% | -32% | 6% | 0% | 0% | 23%
COc1cc(Cl)c(C)cc1NC(=O)COC(=O)CCc1nc2ccccc2c(=O)[nH]1 | / | 0% | 1% | 4% | 0% | 16%
CCCOc1ccc2[nH]c(C(=O)N/N=C/c3cc(OC)c(OC)c(OC)c3)cc2c1 | / | 14% | -6% | 13µM* | 11% | ?
CCc1ccc(-c2nc(CS(=O)CC(=O)NC3CCCCCC3)c(C)o2)cc1 (stereo not given) | / | 5% | 1% | ? | 2% | 3%
CCN(CC)c1ccc(-n2c(C)c(C(C)=O)c(C(C)=O)c2C)cc1 | -34% | -2% | -33% | -1% | -1% | 10µM*
CCNC(=S)N1CCCC(c2nc3ccc(C)cc3[nH]2)C1 (stereo not given) | / | -8% | 10% | -5% | -5% | 10%
O=C(CSc1nccn1-c1ccc(Cl)cc1)Nc1nc2ccccc2s1 | / | / | / | -6% | / | /
CSc1ccc(-c2ccco2)nn1 | / | 3.2µM* | ? | ? | ? | ?
Cc1cccc(NC(=O)Nc2ccccc2)n1 | / | ? | ? | 12µM* | ? | ?
c1ccc(-c2csc(N3CCOCC3)n2)cc1 | 11µM* | ? | 6.3µM* | 15µM* | ? | ?
COc1ccc(-c2nc3ccccc3s2)cc1NC(C)=O | 11µM* | 2.2µM* | 16µM* | 6.7µM* | 2.5µM* | ?
Cc1cccc(CNC(=O)C2CCN(c3nn4cc(-c5ccc(F)cc5)nc4s3)CC2)c1 | / | / | / | 1% | / | /
CCOC(=O)c1cc(S(=O)(=O)NC2CCC(C)CC2)cn1C (stereo not given) | / | -3% | -1% | 0% | -3% | 4%
O=C(CSc1ncc2c(n1)-c1ccccc1N(Cc1ccc(F)cc1)S2(=O)=O)c1ccc(Cl)cc1 | / | / | / | 2% | / | /
Cc1nnc(NC(=O)c2ccc3ccccc3n2)s1 | / | 3.5µM* | ? | 24µM* | ? | ?
O=C(c1ccc(-c2cccc(Cl)c2Cl)o1)N1CCOCC1 | 11µM* | 1.3µM* | ? | ? | ? | ?
COc1ccc(NCc2cc3cc4c(cc3n(CC(=O)Nc3ccc(C)c(C)c3)c2=O)OCO4)cc1 | / | / | / | -1% | / | /
Cc1ccc(C(=O)Nc2c(-c3ccccc3)nc3ccccn23)cc1 | -17% | / | / | -1% | / | /
COc1ccc(C(=O)Oc2c(Sc3ccccc3)c(C)nn2-c2ccccc2)cc1OC | -5% | / | / | 1% | / | /
COc1ccc(C(=O)Nc2ccc3c(c2)C(=O)c2ccccc2C3=O)cc1OC | 8% | 17% | 5% | -6% | 2% | 14%
O=C(NCc1ccco1)c1cc(-c2cccs2)nc2ccccc12 | -10% | 12% | -3% | -15% | -3% | 15µM*
Cn1c(-c2ccccc2)cc2onc(-c3ccccc3)c2c1=O | / | 40µM* | ? | 0.17µM* | 0.079µM* | ?
COc1ccccc1C(=O)Nc1nsc(-c2ccccc2)n1 | / | 1.6µM* | ? | 4.3µM* | ? | ?
CC(C)C(=O)Nc1ccc(NC(=O)c2cccc(F)c2)cn1 | 10% | 2.8µM* | ? | ? | 27% | ?
O=C(NNC(=S)Nc1ccc(F)cc1F)c1ccco1 | / | ? | 11% | -16% | ? | ?
SMILES | SMN2 splice enh | Rab9 promoter act | ELG1 genotox | FLuc counter | NPC1 promoter act | ELG1 repair inh
Cc1ccnc(NC(=O)c2ccc(NC(=O)CC3SC(N4CCCC4)=NC3=O)cc2)c1 (stereo not given) | / | 22% | 8% | -16% | 15% | 3%
CC(C)c1ccc(OCc2ccc(C(=O)N3CCCC3)o2)cc1 | / | 2µM* | ? | 17µM* | ? | ?
COc1cccc2cc(C(=O)OCC(=O)NCc3ccc4c(c3)OCO4)c(=O)oc12 | / | 2% | ? | 11µM* | -2% | ?
CCOc1ccc(-c2cc(CCCC(=O)NCc3ccco3)no2)cc1 | 10% | -6% | 10% | 3.4µM* | 6% | ?
CSc1cccc(N2C(=O)N(CC(=O)NCc3ccccc3Cl)c3ccccc3S2(=O)=O)c1 | / | / | / | -1% | / | /
Cc1ccc(N=Nc2c(O)c3ccccc3[nH]c2=O)c(S(=O)(=O)N(C)C)c1 | -2%[9.22 µM] | 23% | ? | 1.3µM* | 7% | 0%
O=C(N/N=C/c1cccc(O)c1)c1ccc(COc2ccc3c(c2)CCC3)o1 | -27% | ? | ? | 19µM* | ? | 18%
Cc1ccc(C)c(N2CCN(C(=O)C3CCCN(S(=O)(=O)c4ccc5c(c4)oc(=O)n5C)C3)CC2)c1 (stereo not given) | -71% | / | / | -1% | / | /
CCOC(=O)N1CCN(C(=O)c2ccccc2N(Cc2ccccc2)S(=O)(=O)c2ccccc2)CC1 | / | -5% | -23% | 0% | -4% | -19%
N#C/C(=C\c1ccccc1[N+](=O)[O-])C(=O)NCc1ccccc1 | / | 2% | -2% | -6% | -3% | 1.8µM*
Cc1ccc(C(=O)COC(=O)c2cnccn2)cc1C | 6% | 1% | 1% | 21µM* | 1% | 7%
O=C(NC1CCCCCC1)C(=S)NC1CCCCC1 | -36% | -4% | ? | 5.4µM* | 2.5µM* | ?
COc1ccccc1CCNC(=O)Cc1c(C)c2cc(Cl)c(O)cc2oc1=O | 23% | / | / | -19% | / | /
CC(C)(C)c1ccc(C(=O)Nc2ccccc2NC(=O)c2ccco2)cc1 | -13% | -2% | -3% | 19µM* | -1% | ?
OC(COCC1COc2ccccc2O1)CN1CCN(c2ccccc2F)CC1 (stereo not given) | -17% | 0% | -3% | -1% | -5% | 1%
COC(=O)c1cc(OCC(=O)Nc2ccc3c(c2)CCC3)cc(C(=O)OC)c1 | / | / | -3% | / | / | -1%
COc1ccc(C(=O)NC2CCCc3c2cnn3-c2ccc(C)c(C)c2)c(OC)c1OC (stereo not given) | / | -5% | -6% | 0% | -2% | 18µM*
COC(=O)Nc1ccc(Oc2ccccc2)cc1 | ? | 0% | ? | ? | 2% | ?
COc1ccc(-n2c(SCC(=O)c3ccccc3)nc3c([nH]c4ccccc43)c2=O)cc1 | / | / | / | 0% | / | /
CC(=O)Nc1ccc(/C=C/C(=O)c2ccc3c(c2)OCCO3)cc1 | / | 8% | 17% | 6.7µM* | -1% | 8%
O=C(NCCCN1CCCC1=O)c1cc(-c2ccc(F)cc2)nc2ccccc12 | / | / | -5% | / | / | 18µM*
CCN1CCC(N(Cc2cccc(OC)c2)C(=O)Nc2cccc(C)c2C)CC1 | / | / | / | -3% | / | /
